# BLM inh – qHTS Assay for Inhibitors of Bloom's syndrome helicase (BLM); Potency, µM (doses to about 56.1 µM), for inactives: at the highest dose activity change, negative = inhibition, most hits filed as inhibitors; 0.2% of 350,000 active; AID 2528, 2010; recombinant BLM DNA unwinding, fluorescence dequenching;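 further: plate controls were vehicle for no effect and no enzyme for full effect; nearly all actives have a fitted effect of over 35% in size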
# APEX1 inh – qHTS Assay for Inhibitors of the Human Apurinic/apyrimidinic Endonuclease 1 (APE1); Potency, µM (doses to about 65.8 µM), for the others: at the highest dose activity change, negative = inhibition, most hits filed as inhibitors; 0.35% of 350,000 active; recombinant APE1, TAMRA/BHQ-2 abasic DNA cleavage fluorescence; DNA repair nuclease/redox regulator APEX1 (Homo sapiens), P27695;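 further: plate controls were vehicle for no effect and reference inhibitor for full effect; nearly all actives have a fitted effect of over 55% in size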
#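 Enzyme (0.75 nM final) and test compound are incubated 15 min at room temperature before adding 50 nM quenched THF abasic-site duplex. Cleavage dequenches TAMRA, followed at 525/598 nm over three reads one minute apart.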
# KDM4E inh – qHTS Assay for Inhibitors of Human Jumonji Domain Containing 2E (JMJD2E). Lysine-specific demethylase 4E (Homo sapiens), B2RXH2. JMJD2E catalytic domain, FDH-coupled NADH fluorescence (FDH is formaldehyde dehydrogenase). Potency, µM (top dose mostly 57.1 µM), inactives show top-dose activity change, negative = inhibition, usual class: inhibitors. 1.6% of 230,000 active. AID 2147, 2009; active means well fitted inhibition curve with a large enough effect, not every such curve was filed as active; inconclusive means small, poorly fitted or top-dose-only effect, or another doubt; inactive means no such curve, though single readings can be large or run the other way;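 further: 0% = wells with enzyme and -100% = buffer wells without enzyme; nearly all actives have a fitted effect of over 50% in size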
# RECQ1 helicase – qHTS Assay for Inhibitors of RecQ-Like Dna Helicase 1 (RECQ1); 0.54% of 240,000 active; AID 2549, 2010; Potency, µM (top dose mostly 57.3 µM), for inactives: at the highest dose activity, negative = inhibition, usual class: inhibitors; RECQ1 DNA unwinding, red fluorescence kinetic read; ATP-dependent DNA helicase Q1 (Homo sapiens), P46063;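 further: plate controls were vehicle for no effect and no enzyme for full effect; nearly all actives have a fitted effect of over 30% in size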
# Target sequence (P46063 whole entry, looked up): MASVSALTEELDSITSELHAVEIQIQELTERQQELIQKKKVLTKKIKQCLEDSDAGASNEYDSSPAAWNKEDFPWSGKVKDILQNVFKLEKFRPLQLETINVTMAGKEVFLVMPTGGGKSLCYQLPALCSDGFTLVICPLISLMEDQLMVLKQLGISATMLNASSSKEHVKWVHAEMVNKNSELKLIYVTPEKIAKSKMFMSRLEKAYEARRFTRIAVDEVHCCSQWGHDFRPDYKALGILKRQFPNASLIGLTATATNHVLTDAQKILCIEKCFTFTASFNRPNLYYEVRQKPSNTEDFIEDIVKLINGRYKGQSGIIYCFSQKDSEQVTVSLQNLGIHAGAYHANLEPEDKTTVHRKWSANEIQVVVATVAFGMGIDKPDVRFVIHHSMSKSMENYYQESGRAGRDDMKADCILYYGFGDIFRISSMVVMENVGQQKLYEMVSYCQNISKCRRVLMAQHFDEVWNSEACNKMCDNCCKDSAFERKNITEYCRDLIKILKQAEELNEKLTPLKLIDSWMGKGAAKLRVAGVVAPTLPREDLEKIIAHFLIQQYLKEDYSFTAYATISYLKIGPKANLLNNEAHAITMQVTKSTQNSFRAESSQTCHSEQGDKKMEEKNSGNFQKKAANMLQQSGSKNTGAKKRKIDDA
#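 50 nM RECQ1T1 preincubated 15 min with compound in Tris pH 8.0 buffer with MgCl2, DTT, Tween-20 and 2.5 ug/ml poly(dI-dC); started with 200 nM TAMRA/BHQ-2 forked duplex and 2 mM ATP. Unwinding read as fluorescence (525/598 nm), two reads 2 h apart.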
# L3MBTL1 inh – qHTS Assay for the Inhibitors of L3MBTL1; AID 485360, 2010; Potency, µM (highest dose often 57.1 µM), without a hit: at the highest dose activity, negative = inhibition, actives largely listed as inhibitors; Lethal(3)malignant brain tumor-like protein 1 (Homo sapiens), Q9Y468; 0.66% of 230,000 active; AlphaScreen L3MBTL1–H3K9me1 peptide binding; further: nearly all actives have a fitted effect of over 60% in size
#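 L3MBTL1 50 nM + b-AHA-H3(1-15)K9me1 75 nM, 30 min RT; compound added, 30 min RT; streptavidin donor/Ni-chelate acceptor beads 10 ug/mL each final, 30 min RT dark; AlphaScreen read.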
# The depositor's hits bear a star; i = inactive; ? = inconclusive; · = not tested or not shown; ! = not confirmed by another sample; [ ] = dose if it differs, or a comment. Many of the other results were omitted from the sample, so hits are more common in it than they were. Unless noted, the call rests on the fitted dose curve; in most records, active means well fitted curve in the direction sought with a large enough effect; inconclusive means small, poorly fitted or top-dose-only effect, or another doubt; inactive means no such curve, though single readings can be large; an effect the other way counts as inactive or inconclusive. Unless noted, on the % scale 0 is the no-effect control and ±100 the full control effect; potency means the concentration at half of the fitted maximal effect.
SMILES,BLM inh,APEX1 inh,KDM4E inh,RECQ1 helicase,L3MBTL1 inh
N#CC1=C(SCC(=O)Nc2ccccc2)NC(=O)CC1c1ccc(O)cc1 (centres undefined),-2%,4%,-3%,-17%,·
COCCNC(=O)C1(C(F)(F)F)C/C(=C\CCO)CCCO1 (centres undefined),2%,50µM*,·,6%,·
CC(=O)C1=C(S(=O)(=O)c2ccc(C)cc2)CS(=O)(=O)C1,-2%,2%,14µM*,i,4%
CC(/C=C/c1ccco1)=N\NC(=O)CNc1ccc2ccccc2c1,-8%,-8%,?,-4%,35µM*
Oc1ccc(N=C/C=C/c2cccc(Br)c2)cc1-c1nc2ccccc2s1,-23%,-5%,25µM*,-11%,?
O=[N+]([O-])c1cccc(-c2nnc3cccc(Cl)n23)c1,-3%,58%,·,·,·
O=C(OC1CCOC1=O)c1ccc(NS(=O)(=O)c2cccs2)cc1 (centres undefined),-2%,-6%,-1%,-4%,-4%
Cn1c(=O)c2c(nc(Cl)n2CCOc2ccccc2)n(C)c1=O,-6%,8%,·,·,·
COc1ccc(NC2CCN(C3CC(=O)N(c4ccc(F)c(Cl)c4)C3=O)CC2)cc1 (centres undefined),-4%,-3%,-3%,-2%,-22%
O=c1[nH]c(-[n+]2ccccc2)c(/C=N/NC([S-])=Nc2ccccc2)s1,-8%,0%,-29%,i,-20%
Cc1nn(-c2ccccc2)c2c1C(c1ccc([N+](=O)[O-])cc1)C(C#N)=C(N)O2 (centres undefined),-7%,-1%,18µM*,0%,-16%
O=S(=O)(O)c1ccc2c(N=Nc3ccc(S(=O)(=O)O)c4ccccc34)c(O)c(S(=O)(=O)O)cc2c1,-2%,·,·,·,·
CCOC(=O)C1=C(COC(=O)c2cccc(N(C)C)c2)NC(=O)NC1C (centres undefined),·,32%,·,·,-17%
COc1ccc(CNc2nc3ccccc3n2Cc2ccc(C)cc2)cc1OC,-4%,-1%,-1%,5%,-3%
O=C(O)c1ccccc1C(=O)Nc1n[nH]c(=S)s1,-6%,-3%,4µM*,-5%,?
OC1(Cc2ccccc2)CCNCC1,-4%,0%,-2%,0%,3%
COc1cc(/C=C/C(=O)CC(=O)/C=C/c2ccc(O)c(OC)c2)ccc1O,-12%,-5%,35µM*,-16%,-24%
Oc1ccc(/C=N/N(c2ccccc2)c2ccccc2)cc1O,-14%,0%,·,·,·
CCN(CC)CCCNc1ncnc2scc(-c3ccc(F)cc3)c12,10%,29%,·,·,-11%
CSc1ccc(/C=N/Nc2cccc(C(=O)O)c2)cc1,147%,2.2µM*,?,32µM*,5µM*
O=C(Nc1ccc(C(=O)N2CCCCC2)cc1)c1ccc(Br)cc1,-6%,-1%,0%,-2%,1%
Cc1ccnc2ccc(P(=O)(c3ccccc3)c3ccccc3)cc12,-2%,-7%,2%,i,6%
CC1=NN(c2cccc(C(=O)O)c2)C(=O)/C1=C\C=C\c1ccco1,18%,2%,9%,0%,3.2µM*
O=C(NO)c1ccccc1O,-4%,9%,10µM*,0%,6%
Oc1ccc(/C=N/NC(=S)Nc2cccnc2)c(O)c1,2%,-2%,28µM*,-5%,8.9µM*
SMILES,BLM inh,APEX1 inh,KDM4E inh,RECQ1 helicase,L3MBTL1 inh
O=C(COC(=O)c1ccccc1C(=O)c1ccccc1)Nc1cccc([N+](=O)[O-])c1,-3%,13%,3%,-2%,-3%
Oc1cccc(/C=N/NC(=S)Nc2cccnc2)c1O,-20%,?,22µM*,?,4µM*
COC(=O)c1ccc2c(c1)C(C)(C)C(/C=C/c1ccc(O)cc1)=[N+]2C,-1%,?,43%,13µM*,-3%
C/C=C\C=C/C(=O)Nc1cccc(C2=NOC3(C2)C[C@@H](C(N)=O)N(C(=O)c2ccccc2)C3)c1 (some centres undefined),-2%,0%,?,-4%,·
Cn1cc(/C=C2\SC(=S)N(NC(=O)c3ccccc3)C2=O)c2ccccc21,-8%,-4%,1%,32µM*,-7%
O=c1c2ccccc2nnn1CSc1nnnn1-c1ccc(O)cc1,-8%,18%,5%,-10%,7%
Oc1ccc2ccccc2c1N=Nc1ccccn1,-3%,0%,?,i,10µM*
Cc1ccc(S(=O)(=O)Nc2ccc(N3CCOCC3)cc2)cc1,-1%,3%,0%,1%,·
CCOC(=O)c1cc(C)[nH]c(=S)c1C#N,-1%,0%,18µM*,-6%,-6%
O=C(Nc1cccc(C(F)(F)F)c1)c1ccc2snnc2c1,0%,·,·,·,·
COc1ccccc1OC(C)C(=O)Nc1cccc(-c2nc3ccccc3o2)c1 (centres undefined),-8%,·,·,·,·
Cc1ccc(S(=O)(=O)Nc2cc3c(cc2NCc2ccccc2)n(C)c(=O)n3C)cc1,-3%,·,·,·,·
Cc1ccc(C(=O)Oc2c(S(=O)(=O)c3ccccc3)c(C)nn2-c2ccccc2)cc1,-5%,·,·,·,·
CC(=O)Nc1ccc(C(=O)Nc2nc(-c3ccccn3)cs2)cc1,-5%,-1%,?,5%,-44%
CC(=O)C1=C(c2ccccc2)NC(=S)NC1c1ccc(O)c(O)c1 (centres undefined),-16%,13µM*,22µM*,?,?
CCN(CC)S(=O)(=O)c1ccc2oc(C(=O)NC3CC3)c(C)c2c1,2%,-14%[12.4 µM],·,·,·
CCOC(=O)c1cc(C(=O)OCC)c(=O)[nH]c1C,-2%,?,-1%,-5%,33%
Cc1ccc(O)c(NC2=C(Cl)C(=O)N(Cc3ccccc3)C2=O)c1,-16%,-11%,22µM*,-17%,?
O=[N+]([O-])c1cc([N+](=O)[O-])c2cccnc2c1Oc1ccccc1O,1%,-3%,22µM*,-1%,?
CC(=O)C1=C(c2ccccc2)NC(=O)NC1c1ccc(O)c(O)c1 (centres undefined),-8%,40µM*,?,-3%,?
CC(C)c1ccccc1NC(=O)CNCCc1ccc(C(F)(F)F)cc1,-15%,?,3.2µM*,-1%,·
O=C1/C(=C\c2ccc(O)cc2)SC(=S)N1c1cccnc1,?,4%,-7%,-9%,0%

# High-throughput results (PubChem BioAssay)
